Source: PubChem (Sanford-Burnham Center for Chemical Genomics)
An excerpt weighted towards active compounds, which were near 2.7% of everything screened.
TAG inh = triacylglycerol accumulation inhibition; 230,000 compounds, 0.66% hits; AID 651582; H9c2 cells, Nile Red lipid (TAG) fluorescence; cells loaded with 200 µM oleic acid; inhibition, % at 12.5 µM;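 active = pattern-corrected inhibition of lipid staining of at least 50% with the nuclear-stain viability signal not falling by more than 50%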;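 note: 0% = DMSO wells and 100% = triacsin C control wells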
MPTP block = blocks calcium-induced mitochondrial swelling; isolated mouse mitochondria, Ca2+ swelling absorbance, 30 min; inhibition, % at 10 µM; AID 602449; 360,000 compounds, 1.4% hits;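 active = inhibition of 50% or more, scaled per plate between neutral and stimulator controls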;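 note: 0% = DMSO wells given calcium and 100% = 1 mM EGTA wells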
aDG glyco up = alpha-DG glycosylation activation; Pro5-aDG cells, alpha-DG glycosylation AlphaScreen (IIH6); 0% Pro5, 100% B10-LARGE cell signal; activation, % at 10 µM; 360,000 compounds, 0.22% hits;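 active = activation of at least 8% versus controls, or a plate z-score of at least 8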;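 note: Pro5 are CHO cells carrying HIG-tagged alpha-DG that lacks glycosylation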
NadD block = blocks S. aureus nicotinate mononucleotide adenylyltransferase; purified NadD enzyme, colorimetric absorbance read-out; inhibition, % at 20 µM; 360,000 compounds, 0.78% hits; AID 602399; in the data active = inhibition above about 26%
MPTP counter = Rhodamine 123 counter-screen of mitochondrial pore hits; shares compounds with MPTP block; isolated mitochondria, membrane potential, Rhodamine 123 fluorescence; inhibition, % at 10 µM; 5,000 compounds, 78% hits; in the data active = inhibition above about 22%;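 note: 0% = DMSO vehicle and 100% = positive control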
MPTP abs DR = MPTP inhibition, dose response swelling confirmation; isolated mitochondria swelling, absorbance; 780 compounds, 58% hits; shares compounds with MPTP block; IC50, µM; in the data active = IC50 below about 20 µM
MPTP counter DR = active in counter-screen for permeability transition pore inhibitors; shares compounds with MPTP block; isolated mitochondria counterscreen, fluorescence read-out; IC50, µM; 780 compounds, 49% hits; AID 651564; in the data active = IC50 below about 80 µM
* marks the source's active call; other numbers are inactive results; i = inactive; / = no result given; ! = a repeat was not active.

SMILES	TAG inh	MPTP block	aDG glyco up	NadD block	MPTP counter	others
CC1(C)CC(=O)C2=C(C1)N1C(=C(C#N)C2c2ccc(Cl)cc2)N=C(N)c2ccccc21 (configuration not stated)	6	1	0	22	/
CCCOc1nc2c(c(=O)n(C)c(=O)n2C)n1Cc1cccc2ccccc12	/	70*	3	4	74*
Cc1cc(C)cc(NC(=O)COC(=O)CC2CCCC2)c1	-16	0	0	-5	/
O=C(CCN1C(=O)/C(=C\c2ccccc2)SC1=S)NNC(=O)c1cccnc1	1	80*	1	4	70*
Cn1c(=N)n(CC(O)c2cccc3ccccc23)c2ccccc21 (configuration not stated)	11	90*	0	-2	5	MPTP abs DR=3.4*;MPTP counter DR=37*
O=[N+]([O-])c1ccc(/C=C/c2nc3ccc([N+](=O)[O-])cc3[nH]2)cc1	/	98*	0	15	64*
COc1ccc(OCCn2c(=N)n(CCO)c3ccccc32)cc1	-7	3	0	-6	/
Cc1ccc(C2C3=C(CC(C)(C)CC3=O)N=C3c4ccccc4C(=O)C32)cc1 (configuration not stated)	/	86*	0	4	63*
Cc1c(CCOC(=O)C2C3CC4CC(C3)CC2C4)sc[n+]1CC(=O)c1ccc(Br)cc1 (configuration not stated)	-5	100*!	0	13	-3	MPTP abs DR=3.7*;MPTP counter DR=21*
CC(C)Cc1csc(NC(=O)c2ccc(Cl)cc2)c1C(=O)O	-8	90*	0	-10	88*
CCOC(=O)c1cccc(OCC(O)CNCCOc2ccccc2F)c1 (configuration not stated)	/	74*	0	-7	-12	MPTP abs DR=8.9*;MPTP counter DR=>80
C=CCC1(CC=C)CCCN1C(=O)c1cc(COc2cncc(Cl)c2)on1	-23	77*	3	3	96*
COC(=O)[C@H](C)N(Cc1ccc(Cl)c(Cl)c1)S(=O)(=O)CCN1CCN(c2ccccc2)CC1	2	0	0	-3	/
COc1ccc(CNC(=O)CN(C(=O)CCC(=O)Nc2ccccn2)c2ccc(C)cc2)cc1	/	-1	0	-4	/
CCOC(=O)C1=CCN(S(=O)(=O)c2ccc(C)cc2)C1c1cccc(Br)c1 (configuration not stated)	/	1	0	-9	/
Cc1cc(C)n(-c2nc(-c3ccc(Cl)c(Cl)c3)cs2)n1	-21	60*	0	0	1	MPTP abs DR=>100;MPTP counter DR=>80
COc1ccc(NC(=O)C2Cc3c(-c4cccc(F)c4)ccnc3O2)cc1OC (configuration not stated)	-25	68*	1	3	65*
COc1cc(OC)cc(-c2c(C#Cc3ccsc3)c3cc(-c4ccc5c(c4)OCO5)ccc3n2C)c1	1	-1	0	15	/
CCCCC(=O)Nc1cccc(-c2csc(-c3ccccc3)n2)c1	-10	57*	1	0	58*
Cc1ccc(C(=O)NCC(=O)Nc2ccc(Cl)cc2)s1	0	1	0	-1	/
O=C(CN1C(=O)COc2ccccc21)N1CCOCC1	/	2	0	-1	/
CCOc1ccc(NC(=S)NNc2ccnc3cc(Cl)ccc23)cc1	36	81*	5	14	63*
CC(=O)NC(c1ccco1)c1cc(Cl)c2cccnc2c1O (configuration not stated)	0	-5	0	6	/
CCCCc1ccc(NC(=S)NCc2cccc(OC)c2)cc1	/	70*	1	-2	91*
CN(C)S(=O)(=O)c1cccc(-c2nn(-c3ccccc3)cc2/C=C2\SC(=S)NC2=O)c1	/	97*	-1	27	45*
SMILES	TAG inh	MPTP block	aDG glyco up	NadD block	MPTP counter	others
COc1ccc(NC(=O)C2CC(=O)N(Cc3ccco3)C2)cc1Cl (configuration not stated)	-15	0	0	-2	/
O=C1NC[C@@H](Cc2ccc(O)cc2)N(CCc2cc(C(F)(F)F)cc(C(F)(F)F)c2)C1=O	/	0	0	8	/
COc1ccccc1S(=O)(=O)N(C)C[C@H]1OCc2cnnn2CCCC(=O)N([C@H](C)CO)C[C@H]1C	12	1	0	-3	/
CN(C)CCOc1nc(-c2ccccc2)nc2c1oc1ccccc12	/	75*	1	-11	-2
CCn1c(SC(C)C(=O)NCC2CCCO2)nc2ccccc21 (configuration not stated)	6	0	0	0	/
O=[N+]([O-])c1cccc(-c2nc3ccc([N+](=O)[O-])cc3[nH]2)c1	7	93*	0	-1	83*
CC(NCCC(c1ccccc1)c1ccccc1)c1ccccc1 (configuration not stated)	4	94*	0	0	-2
COC(=O)c1ccccc1NC(=O)CSc1nc(C)cc(C)n1	-5	-1	0	-2	/
O=C(COC(=O)c1cc(S(=O)(=O)Nc2ccccc2Cl)ccc1O)Nc1ccc(F)c(F)c1F	-20	68*	0	-1	85*
NCc1csc(Nc2ncccn2)n1	9	0	0	7	/
COc1ccc(CCNS(=O)(=O)CCNC(=O)c2ccc(OC)cc2)cc1	-3	0	0	-2	/
O=C(Nc1ccc(Cl)cc1)Nc1ccc(N2CCOCC2)cc1	-51	69*	0	1	57*
O=C(Nc1cccc(Cl)c1Cl)c1csc([C@H]2C[C@H](O)[C@@H](CO)O2)n1	-24	-1	0	-2	/
N#C/C(=C(/O)c1ccc(-c2cccc([N+](=O)[O-])c2)o1)c1nc2ccccc2s1	-4	98*	0	19	69*
CCOc1cc(CNCCO)cc(Br)c1OCc1cccs1	/	93*	4	-7	9	MPTP abs DR=4.1*;MPTP counter DR=23*
COc1ccc(CC(N)c2csc(NC(=O)Nc3ccccc3Cc3ccccc3)n2)cc1 (configuration not stated)	21	6	-1	16	/
CCCCC(=O)NC(=S)NNC(=O)c1ccc(Cl)cc1Cl	-10	51*	0	9	-13	MPTP abs DR=15*;MPTP counter DR=>80
COc1ccc(-c2csc(NC(=O)c3ccccc3NS(=O)(=O)c3ccc(F)c(F)c3)n2)cc1	0	92*	0	6	1
Cc1ccc(OCCCCn2cnc3ccccc32)cc1	-8	1	1	-1	/
C=CCNC(=S)NNc1nc2sc3c(c2c(=O)[nH]1)CC(C)(C)OC3	/	0	0	3	/
COc1cc(NC(=O)c2ccno2)cc(C(=O)Nc2cccc(C(F)(F)F)c2)c1	-2	35	0	-9	/
Cc1ccc(/C=C2/SC(=S)N(CCC(=O)N3CCN(C)CC3)C2=O)cc1	18	79*	0	-11	5	MPTP abs DR=>100;MPTP counter DR=>80
CC(=O)/C(=C/N(C)C)C(=O)Nc1ccc(Cl)cc1Cl	3	-1	0	-7	/
O=[N+]([O-])c1ccc(N/N=C/C=C/c2ccco2)cc1	-7	76*	0	-11	70*
S=C(NCc1ccco1)Nc1cc(-c2ccccc2)[nH]n1	-6	0	1	2	/
COc1ccc(-c2cc(C(=O)Nc3c(C)n(C)n(-c4ccccc4)c3=O)c3ccccc3n2)cc1	/	1	0	11	/
CCOC(=O)c1ccc(NC(=O)Cc2coc3cc4c(cc23)CCC4)cc1	/	87*	0	-3	92*
